# Source: PubChem BioAssay AID493208 (National Center for Advancing Translational Sciences (NCATS), 2011)
# Hit rate of the full screen: of about 44,000 compounds, about 340 (0.77%) were called active. About 5% were inconclusive and are not listed. The call rests on the fitted dose curve; in most records, active means well fitted inhibition curve with a large enough effect; inconclusive means small, poorly fitted or top-dose-only effect; inactive means flat fitted curve, though single readings scatter. This excerpt belongs to a sample that is enriched for actives.
# Experiment: Acumen qHTS Assay for Inhibitors of the mTORC1 Signaling Pathway in MEF (Tsc2-/-, p53-/-) Cells: Sytravon; further: nearly all actives have a fitted effect of over 50% in size
# Settings: phospho-rpS6 immunofluorescence/PI, 24 h; series mostly up to 38.3 µM; activity change, negative = inhibition: at the top concentration
# Description: NIH Molecular Libraries Probe Production Centers Network [MLPCN] NIH Chemical Genomics Center [NCGC] MLPCN Grant: NS059428-01 Assay Submitter (PI): Blenis, John; Hoffman, Greg; Harvard University NCGC Assay Overview: The mammalian target of rapamycin (mTOR) is an intracellular serine/threonine kinase Aberrant regulation of mTOR signaling plays a causative role in a number of human diseases, including cancer, benign tumors such as lymphangioleiomyomatosis (LAM) and Tuberous Sclerosis Complex (TSC), and metabolic diseases such as diabetes and obesity. This project aims to identify inhibitors of ribosomal protein S6 (rpS6) phosphorylation. The phosphorylation of rpS6 is a key event downstream of mTOR activation. The assay uses a phospho-specific antibody of phospho-rpS6 to detect inhibitors of mTOR activation. Mutations in the Tsc1 and Tsc2 genes are the underlying genetic lesions responsible for TSC, causing constitutive activation of the mTORC1 pathway and leading to profound effects on cell metabolism. Aberrant metabolism in cancer has recently received significant attention as a target to develop therapeutic agents in the treatment of cancer.1 As Tsc2-/- cells have lost the ability to respond to energy and growth factor deprivation, these cells are unable to properly down regulate cellular biosynthetic processes in response to metabolic stress, and are thus extremely sensitive to glucose deprivation-induced death.2 A central goal of this project is to explore the unique cell survival and metabolic properties of cells with Tsc1 or Tsc2 by screening for compounds that selectively target the Tsc2-/- MEFs by screening both Tsc2-/- and WT MEF cell lines. We hope to better understand these aspects of TSC physiology in order to exploit them for therapeutic benefit.
# NCGC Acumen Assay Protocol Summary: For quantitative high throughput analysis of mTORC1 signaling, we developed a cell-based assay for immuno-fluorescence based detection of rpS6 phosphorylation on the Acumen Explorer that will be used a platform for the primary small molecule screen. Mouse embryonic fibroblasts (MEFs) are cultured in 1536-well plates using DMEM + 10% FBS. Twenty-four hrs after plating, test compounds (solubilized in DMSO) are delivered and incubated with the cells for 24 hrs at 37 degree Celsius. Following the incubation, media with compound is aspirated and the cells are fixed in 4% paraformaldehyde (PFA) containing PBS + 0.2% TX-100. Next, PFA is aspirated, cells are washed two times with PBS plus 0.2% TX-100 and the cells are blocked for 1 hr at room temperature (blocking buffer: LiCOR Blocking Buffer plus 0.2% TX-100). […] Cells are washed two times with PBS plus 0.2% TX-100, and stained with 10 uM propidium iodide (PI) for 20-25 minutes for cell number measurement (1:500 dilution of Hoescht staining is also added for IN Cell imaging). The plates are scanned on the Acumen Explorer laser scanning instrument (TTP Labtech) using the 488nm laser for simultaneous excitation of the Alexa-488 and PI. […] The normalized phospho-S6 staining is calculated as the ratio of the integrated Alexa 488 intensity divided by the integrated PI intensity for the single concentration rapamycin control (7.5 nM) and DMSO columns. […] Inhibition of the pathway is defined based on the normalized phospho-S6 intensity in rapamycin treated cells. Active cells are defined as those with a normalized phospho-S6 staining above this threshold, and each treatment is reported as the % positive cells in the well, where thresholds are defined by selecting wells with the highest and lowest signal and differentiating between the % non-active and % active populations. In addition to the pathway specific phospho-S6 endpoint, the number of PI stained cells from the Acumen is recorded as a measure of cell viability. The primary screen was performed with a MEF cell line in a defined genetic background, Tsc2-/-, p53-/- cell line stably transfected with an empty vector control (Tsc2-/- MEF).
# Potency means the concentration at half of the fitted maximal effect.
SMILES,"activity change, negative = inhibition",Potency
O=C(CCOc1ccccc1)N(Cc1cccnc1)c1nc2ccc(Cl)cc2s1,-0.351% (inactive),
CCOC(=O)c1c(C)[nH]c(CCC(=O)NCCCN2CCN(c3cccc(Cl)c3)CC2)c1C,0.601% (inactive),
COc1cccc(Nc2nc3ccccc3c3nncn23)c1,-4.37% (inactive),
COc1ccc(-c2nn(CC(=O)Nc3ccccc3F)c3c2cnc2ccc(F)cc23)cc1,0% (inactive),
O=C(CCS(=O)(=O)c1ccccc1)N(Cc1cccnc1)c1nc2c(F)cccc2s1,,3.69 µM (active)
CC1=C(c2ccc(Cl)cc2)S(=O)(=O)N=C1N1CCN(c2cc(C)ccc2C)CC1,1.43% (inactive),
CC1=C(C(=O)OCC(C)C)C(c2ccc(OCc3ccccc3)cc2)N2C(=O)CCSC2=N1 (configuration not stated),-27.7% (inactive),
Fc1ccc(Nc2nc(SCc3ccccc3Cl)nc3ccccc23)cc1,3.14% (inactive),
COc1ccc(-c2nc3nc(C)cc(C)n3c2Nc2c(C)cccc2C)cc1,-9.06% (inactive),
CCCCN1CC(c2nc3ccccc3n2CCCCOc2ccc(C)cc2C)CC1=O (configuration not stated),-0.108% (inactive),
CN(C)S(=O)(=O)c1ccc(C(=O)N(Cc2cccnc2)c2nc3c(F)cc(F)cc3s2)cc1,-8.48% (inactive),
CCN(CC)c1ccc(NS(=O)(=O)c2cc(-c3cc(C)no3)ccc2C)c(C)c1,-10.9% (inactive),
CCOC(=O)c1cc(-c2ccccc2)n(-c2cccc(C(=O)Nc3cc(OC)cc(OC)c3)c2)c1C,-1.51% (inactive),
O=C1OC(C(=O)Nc2cccc(Br)c2)Cc2ccccc21 (configuration not stated),-3.38% (inactive),
CCOc1ccc(-n2nc3ccc(NC(=O)c4ccc(OC)c(Cl)c4)cc3n2)cc1,2.46% (inactive),
Cc1ccc(-n2c(=O)c3cccnc3n2CC(=O)Nc2ccccc2C(F)(F)F)cc1C,3.08% (inactive),
CCC1CCCCN1C(=O)Cn1c(=O)n(CCCCCC(=O)NCc2ccccc2)c(=O)c2sccc21 (configuration not stated),-7.36% (inactive),
COc1ccc(-c2cc(C(F)(F)F)nc(SCC(=O)N(C)Cc3ccccc3)n2)cc1OC,-5.38% (inactive),
Cc1nn2c(=O)cc(COC(=O)CNC(=O)c3ccc(F)cc3)nc2s1,-6.97% (inactive),
COc1ccc(C)cc1N(CC(=O)N1CCC(C)CC1)S(=O)(=O)c1ccc(C)cc1,2.44% (inactive),
O=C1CSC2(C(=O)N(Cc3ccccc3)c3ccccc32)N1c1cccc(F)c1 (configuration not stated),0% (inactive),
CCC(=O)N1CCc2cc(CNC(=O)Nc3ccccc3Cl)ccc21,-1.13% (inactive),
CCOC(=O)c1ccc(CN(Cc2ccccc2)S(=O)(=O)c2ccc(Cl)cc2)cc1,-9.2% (inactive),

SMILES,"activity change, negative = inhibition",Potency
COc1ccc(OCCn2cc(C(=O)C3CCCCC3)c3ccccc32)cc1,0.18% (inactive),
CCCN1C(=O)C(O)(CC(=O)c2ccc(CC)cc2)c2cc(Br)ccc21 (configuration not stated),,4.65 µM (active)
CCOC(=O)c1ccc(NC(=O)c2c(NCc3cccs3)sc3c2CCCC3)cc1,-12.1% (inactive),
COc1cccc(C(=O)Nc2ccc3nc4n(c(=O)c3c2)CCCCC4)c1,-1.75% (inactive),
Cc1oc2ccc(O)c(CN3CCOCC3)c2c1C(=O)Nc1cccc(Cl)c1C,7.39% (inactive),
Oc1c(C(c2ccc(F)cc2)N2CCN(Cc3ccccc3)CC2)sc2nc(-c3ccco3)nn12 (configuration not stated),0.278% (inactive),
CC1=C(c2ccc(F)cc2)S(=O)(=O)N=C1N1CCC(C(=O)NCCc2ccccc2C)CC1,-5.5% (inactive),
COc1cc(NC(=O)c2noc3c2CSc2ccccc2-3)cc(OC)c1OC,0.0529% (inactive),
Cc1c(NC(=O)c2cc(-c3ccc(Br)cc3)on2)c(=O)n(-c2ccccc2)n1C,-28.7% (inactive),
COc1ccccc1NC(=O)CCC(=O)N1CC(C)Oc2ccc(C)cc21 (configuration not stated),-7.46% (inactive),
CCN(C(=O)Cn1cc(S(=O)(=O)N2CCN(c3ccccc3F)CC2)c2ccccc2c1=O)c1ccc(C)c(C)c1,3.33% (inactive),
CCOc1cc(C(=O)NCCc2csc3nc(-c4ccc(C)cc4)nn23)cc(OCC)c1OCC,-0.174% (inactive),
Cc1nc2ccn(Cc3cccs3)c(=O)c2cc1C(=O)NCc1ccc(Cl)cc1,-5.14% (inactive),
CCOc1ccc(-n2c(SCC(=O)NCc3ccccc3)nc3n[nH]c(C)c3c2=N)cc1,-12.4% (inactive),
Cc1ccccc1NC(=O)Cn1cc(C(=O)c2cccs2)c2ccccc21,-14.7% (inactive),
CCOC(=O)c1c(C)[nH]c(CCC(=O)Nc2ccc(OC)c(OC)c2)c1C,0.489% (inactive),
Cc1cccc(C)c1Nc1c(-c2ccccc2O)nc2ncccn12,-14% (inactive),
CC1=C(c2ccc(C)cc2)S(=O)(=O)NC1=NCCCN1CCN(c2cc(C)ccc2C)CC1,-9.39% (inactive),
COc1ccc(C(=O)Nc2ccc3nc(N4CCCCC4)cc(C)c3c2)cc1OC,,13.1 µM (active)
O=C(CSc1oc(-c2ccc(F)cc2)nc1S(=O)(=O)c1ccc(Br)cc1)NC1CCCCC1,4.26% (inactive),
CC(C)(C)c1ccc(OCC(=O)N2CCC(c3nc4ccccc4s3)CC2)cc1,-9.26% (inactive),
COc1ccc(NC(=O)c2ccc3nc(C(C)C)oc3c2)cc1OC,-14.4% (inactive),
CCOc1ccccc1N(CC)C(=O)c1cc2ccc3cccnc3c2[nH]1,-0.703% (inactive),

SMILES,"activity change, negative = inhibition",Potency
CC(C)c1ccc(NC(=O)c2ccc(Cn3nc(N4CCN(c5ccccc5)CC4)ccc3=O)o2)cc1,-11.3% (inactive),
Cc1nn2c(=O)cc(COC(=O)c3cccc(NC(=O)COc4ccccc4Cl)c3)nc2s1,0% (inactive),
O=C(/C=C/c1cn(CC(O)CN2CCc3ccccc32)c2ccccc12)c1ccc(Br)cc1 (configuration not stated),-17.5% (inactive),
CSc1nc(-c2ccccc2Cl)nc2c1Cc1c(CO)cnc(C)c1O2,2.72% (inactive),
CCn1cc(C(=O)NCc2ccccc2)c(=O)c2cc(S(=O)(=O)N3CCCCC3)ccc21,-7.26% (inactive),
COc1ccc(NC(=O)C2CCCN(S(=O)(=O)c3c(C)[nH]c(=O)[nH]c3=O)C2)c(OC)c1 (configuration not stated),-7.05% (inactive),
Cc1ccc(N2CC(c3nnc(Cc4ccccc4Cl)o3)CC2=O)cc1 (configuration not stated),6.32% (inactive),
COc1ccc(CNC(=O)CSCc2nc(-c3ccccc3F)oc2C)cc1,-10.3% (inactive),
COc1ccc(NC(=O)c2ccc3oc(=O)c(S(=O)(=O)c4ccc(F)cc4)cc3c2)c(OC)c1,-1.06% (inactive),
O=C(C1CCCN(S(=O)(=O)c2cccc3nonc23)C1)N1CCN(c2ccccc2F)CC1 (configuration not stated),-2.91% (inactive),
CCC(=O)NCc1cc(-c2nn(C)c(=O)c3ccccc23)ccc1OC,0.553% (inactive),
COc1ccc(NC(=O)c2cnc(Nc3ccc(C)c(Cl)c3)c3ccccc23)cc1OC,0.723% (inactive),
COc1ccc(N2CCN(c3cc(C)nc4nncn34)CC2)cc1,-1.3% (inactive),
O=C(c1cnn(-c2ccc(F)cc2)c1-n1cccc1)N1CCN(c2ccc(F)cc2)CC1,-7.02% (inactive),
Cc1ccc2c(=O)c(C(=O)c3cccc(Cl)c3)cn(CC(=O)NCc3ccccc3)c2n1,-0.846% (inactive),
Cc1ccc(-c2cn3c(n2)sc2cc(C(=O)NCCCc4ccccc4)ccc23)cc1,5.23% (inactive),
Cc1ccc(C(=O)N2CCc3cc(CNC(=O)c4ccc(Br)cc4)ccc32)cc1,-0.771% (inactive),
COc1cccc(CNC(=O)C2CCN(S(=O)(=O)c3ccc4c(ccn4C)c3)CC2)c1,0.037% (inactive),
COc1ccc(SCc2cc(=O)c3ccc(C)c(C)c3[nH]2)cc1,0.722% (inactive),
COc1ccccc1Nc1c2c(nc3ccc(NC(=O)/C=C/c4cc(OC)c(OC)c(OC)c4)cc13)CCCC2,,3.29 µM (active)
CCCn1ccc2c(OCC(=O)NCc3ccc(F)cc3)cccc2c1=O,-1.85% (inactive),
